Measurements from PubChem BioAssay (Tox21).
Values joined by “and” are separate entries in the source; they are usually repeats but may differ in a detail not shown here. Equal values may be shown once. Records with an inconclusive call do not appear. Some compounds were tested as several samples or in several runs, with calls that do not always agree. Active and inactive are the calls of the source. Unless noted, calls follow the shape of the dose curve; as a rule, active = well fitted curve in the direction sought with a large enough effect in the repeat runs; inconclusive = weak or mixed curves; inactive = no such curve, though single readings can be large; an effect the other way counts as inactive or inconclusive.

Assays:
[1] = target: Luciferin 4-monooxygenase (Photinus pyralis) (UniProt P08659); experiment: qHTS assay to identify small molecule inhibitors of firefly luciferase (AID 1224835); also: series mostly up to about 120 µM; nearly all actives have a fitted effect of over 25% in size
How it was run: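 Biochemical qHTS: compounds run as interplate titrations against purified firefly enzyme, with D-luciferin and ATP each at its KM concentration. Light output recorded by CCD imaging.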

[2] = qHTS assay to identify small molecule agonists of the constitutive androstane receptor (CAR) signaling pathway - cell viability counter screen (AID 1224836); also: nearly all actives have a fitted effect of over 45% in size; also: potency is read from the fitted curve at half-maximal effect; as to viability change, negative = cytotoxic: series mostly up to about 92 µM
How it was run: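 23 h treatment, 37 C, 5% CO2. Cell line: HepG2 stably expressing hCAR with a CYP2B6-2.2kb construct. Co-treatment: PK11195, 0.75 uM final. Read-out: CellTiter-Fluor fluorescence intensity.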

[3] = qHTS assay to identify small molecule antagonists of the constitutive androstane receptor (CAR) signaling pathway - cell viability counter screen (AID 1224837); also: nearly all actives have a fitted effect of over 45% in size; also: potency is read from the fitted curve at half-maximal effect; as to activity change, negative = cytotoxicity: series mostly up to about 92 µM
How it was run: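 HepG2-CYP2B6-hCAR cells, 2500/well, 4 hr pre-incubation; compound titration, 15 conc.; CITCO 50 nM final; 23 hr, 37 C/5% CO2; CellTiter-Fluor, fluorescence intensity.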

[4] = target: Nuclear receptor subfamily 1 group I member 3 (Homo sapiens) (UniProt Q14994); experiment: qHTS assay to identify small molecule antagonists of the constitutive androstane receptor (CAR) signaling pathway (AID 1224838);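 also: HepG2 cells stably expressing hCAR with CYP2B6 luciferase reporter stimulated by CITCO; nearly all actives have a fitted effect of over 40% in size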
How it was run: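 HepG2-CYP2B6-hCAR cells; 4 h pre-incubation; cpd (15 conc) + CITCO 50 nM final; 24 h, 37 C/5% CO2; ONE-Glo, luminescence.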

[5] = target: Nuclear receptor subfamily 1 group I member 3 (Homo sapiens) (UniProt Q14994); experiment: qHTS assay to identify small molecule agonists of the constitutive androstane receptor (CAR) signaling pathway (AID 1224839); also: nearly all actives have a fitted effect of over 15% in size; also: potency is read from the fitted curve at half-maximal effect;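 as to activation: HepG2 cells stably carrying human CAR and a CYP2B6 luciferase reporter; series mostly up to about 92 µM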
How it was run: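 Compounds tested at 15 concentrations on HepG2 cells stably harbouring hCAR and CYP2B6-2.2kb reporter constructs, co-treated with PK11195 (0.75 uM final), 24 h at 37 C; luminescent reporter signal quantified.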

[6] = qHTS assay to identify small molecule antagonists of the estrogen related receptor signaling pathway with the pleiotropic PPARgamma coactivator (PGC) from Tox21 10K library - cell viability counter screen (AID 1224840; active = well fitted cell-killing curve with a large enough effect in the repeat runs, not every such curve was filed as active; also: nearly all actives have a fitted effect of over 40% in size)
How it was run: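 PGC/ERR cells, 2,000/well; 6 h pre-incubation 37 C/5% CO2; cpd in DMSO via pin tool; 17.5 h 37 C; CellTiter-Fluor, 30 min; fluorescence.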

[7] = target: Thyrotropin receptor (Homo sapiens) (UniProt P16473); experiment: qHTS assay to identify small molecule agonists of the thyroid stimulating hormone receptor (TSHR) signaling pathway (AID 1224843; calls by dose curve; also: nearly all actives have a fitted effect of over 45% in size)
How it was run: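 TSHR-HEK293 cells in agonist mode, 30 min room-temperature step, then cAMP measured by competitive HTRF (cAMP-d2 with anti-cAMP cryptate) after 1 h at room temperature. Tested at 15 concentrations in triplicate.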

[8] = qHTS assay to identify small molecule agonists of the hypoxia (HIF-1) signaling pathway - cell viability counter screen (AID 1224844; calls by dose curve; also: nearly all actives have a fitted effect of over 50% in size; also: potency is read from the fitted curve at half-maximal effect)
How it was run: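 ME-180 HRE-bla cells, 2,000/well, 0.5% dialyzed FBS; 5 hr settle, 17 hr compound at 37C/5% CO2; CCF4-AM reporter read first, then CellTiter-Glo luminescence after 30 min RT.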

[9] = qHTS assay to identify small molecule antagonists of the estrogen related receptor signaling pathway with the pleiotropic PPARgamma coactivator (PGC) from Tox21 10K library (AID 1224841; call rule not given here; also: actives are mostly falling curves and most rising ones were filed inactive; nearly all actives have a fitted effect of over 50% in size; also: potency is read from the fitted curve at half-maximal effect; as to activity, negative = inhibition: series mostly up to about 92 µM)
How it was run: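 PGC/ERR cell line, 2,000 cells/well; 6 h pre-incubation 37 C/5% CO2; compounds (DMSO) pinned in; 18 h, 37 C; One-Glo, 30 min RT; luminescence.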

[10] = qHTS assay to identify small molecule agonists of the estrogen related receptor signaling pathway with the pleiotropic PPARgamma coactivator (PGC) from Tox21 10K library (AID 1224842); also: nearly all actives have a fitted effect of over 15% in size
How it was run: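 PGC/ERR reporter cell line, 2,000 cells per well, incubated 6 h at 37 C before 23 nL compound in DMSO was added. After 18 h at 37 C, One-Glo luminescence read following 30 min at room temperature.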
% is scaled to controls: 0 for no effect and ±100 for the full control effect.

Sequence of Nuclear receptor subfamily 1 group I member 3 (Homo sapiens) (Q14994 whole entry, looked up): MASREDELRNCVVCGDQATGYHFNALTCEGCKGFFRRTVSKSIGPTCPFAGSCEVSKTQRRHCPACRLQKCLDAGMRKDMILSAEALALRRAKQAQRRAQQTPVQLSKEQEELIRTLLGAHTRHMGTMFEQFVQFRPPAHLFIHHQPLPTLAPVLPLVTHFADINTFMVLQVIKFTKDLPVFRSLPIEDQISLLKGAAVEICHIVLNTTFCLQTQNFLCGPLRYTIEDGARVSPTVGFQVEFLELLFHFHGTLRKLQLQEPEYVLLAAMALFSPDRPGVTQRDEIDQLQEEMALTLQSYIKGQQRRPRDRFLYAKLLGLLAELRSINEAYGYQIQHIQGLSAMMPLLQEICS
Sequence of Thyrotropin receptor (Homo sapiens) (P16473 whole entry, looked up): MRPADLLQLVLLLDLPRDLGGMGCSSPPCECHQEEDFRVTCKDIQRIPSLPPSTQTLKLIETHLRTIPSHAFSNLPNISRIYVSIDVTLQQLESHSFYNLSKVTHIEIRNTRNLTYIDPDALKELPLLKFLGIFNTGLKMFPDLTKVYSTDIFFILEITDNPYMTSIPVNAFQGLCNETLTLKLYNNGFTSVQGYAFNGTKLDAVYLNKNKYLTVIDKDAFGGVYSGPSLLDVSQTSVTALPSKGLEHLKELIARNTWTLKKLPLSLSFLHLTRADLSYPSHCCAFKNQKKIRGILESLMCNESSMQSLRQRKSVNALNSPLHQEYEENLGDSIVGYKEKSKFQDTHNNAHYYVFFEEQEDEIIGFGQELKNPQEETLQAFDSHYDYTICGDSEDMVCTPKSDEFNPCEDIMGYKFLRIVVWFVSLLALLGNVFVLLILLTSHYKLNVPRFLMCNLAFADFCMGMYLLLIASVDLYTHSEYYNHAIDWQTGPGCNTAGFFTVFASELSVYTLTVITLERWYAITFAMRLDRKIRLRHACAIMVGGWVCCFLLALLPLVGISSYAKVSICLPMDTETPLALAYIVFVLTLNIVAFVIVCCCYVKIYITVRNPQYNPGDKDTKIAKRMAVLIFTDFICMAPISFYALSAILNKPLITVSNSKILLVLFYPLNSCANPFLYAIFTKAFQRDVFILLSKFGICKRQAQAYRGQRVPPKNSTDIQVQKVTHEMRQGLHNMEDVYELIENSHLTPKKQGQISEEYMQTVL
Sequence of Luciferin 4-monooxygenase (Photinus pyralis) (P08659 whole entry, looked up): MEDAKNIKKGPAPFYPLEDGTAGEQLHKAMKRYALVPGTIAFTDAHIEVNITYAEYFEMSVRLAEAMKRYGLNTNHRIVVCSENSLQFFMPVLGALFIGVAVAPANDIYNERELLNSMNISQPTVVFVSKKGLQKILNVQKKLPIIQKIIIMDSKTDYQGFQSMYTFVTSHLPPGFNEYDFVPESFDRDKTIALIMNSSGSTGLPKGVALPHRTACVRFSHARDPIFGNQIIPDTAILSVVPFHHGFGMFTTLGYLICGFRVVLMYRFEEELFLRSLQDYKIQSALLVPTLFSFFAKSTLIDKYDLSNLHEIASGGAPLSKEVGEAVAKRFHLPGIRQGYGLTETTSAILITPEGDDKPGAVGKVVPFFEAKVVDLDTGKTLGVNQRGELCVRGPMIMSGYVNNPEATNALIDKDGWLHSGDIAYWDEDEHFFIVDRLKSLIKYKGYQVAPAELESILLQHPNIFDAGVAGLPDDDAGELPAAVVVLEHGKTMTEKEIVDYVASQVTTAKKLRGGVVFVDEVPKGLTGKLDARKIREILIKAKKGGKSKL

Cc1ccccc1
inactive: Potency [1] | Potency [2] | Potency [3] | Potency [4] | Potency [5] | Potency [6] | Potency [7] | Potency [8]

C[C@@H]1C[C@@H]([C@H](O)CC2CC(=O)NC(=O)C2)C(=O)[C@@H](C)C1
active: Potency [2] 969 nM | Potency [3] 765 nM and 611 nM | Potency [9] 682 nM and 433 nM and 531 nM | Potency [8] 379 nM
inactive: Potency [1] | Potency [6] | Potency [10] | Potency [7]

C=CCc1ccccc1O
inactive: Potency [1] | Potency [2] | Potency [3] | Potency [6] | Potency [9] | Potency [10] | Potency [8]

OCCSSCCO
inactive: Potency [1] | Potency [2] | Potency [3] | Potency [4] | Potency [5] | Potency [6] | Potency [8]

CCCCCl
inactive: Potency [1] | Potency [2] | Potency [3] | Potency [6] | Potency [9] | Potency [10] | Potency [7] | Potency [8]

COP(=O)(OC)OC(Br)C(Cl)(Cl)Br (stereo not given)
active: Potency [8] 43600 nM
inactive: Potency [1] | Potency [2] | Potency [3] | Potency [4] | Potency [5]

CCC(=O)O[C@@H]1C=C2CCC3C(CCC4(C)C3CC[C@@H]4OC(=O)CC)C2CC1 (stereo not given in full)
inactive: Potency [1] | Potency [2] | Potency [3] | Potency [6] | Potency [7] | Potency [8]

C[C@H]1[C@@H]2Cc3ccc(O)cc3[C@@]1(C)CCN2C
inactive: Potency [1] | Potency [2] | Potency [3] | Potency [6] | Potency [9] | Potency [10] | Potency [7] | Potency [8]

NNCCO
inactive: Potency [1] | Potency [2] | Potency [3] | Potency [6] | Potency [9] | Potency [10] | Potency [7] | Potency [8]

COc1ccc(C(=O)c2c(C)n(CCN3CCOCC3)c3ccccc23)cc1
inactive: Potency [1] | Potency [2] | Potency [3] | Potency [6] | Potency [9] | Potency [10] | Potency [8]

CCCCCCCCCCCCN=C(N)N
inactive: activity change, negative = inhibition [1] 0.224% [at 4.07 µM] | viability change, negative = cytotoxic [2] 0.263% [at 3.27 µM] | activity change, negative = cytotoxicity [3] -5.88% [at 3.26 µM] | activity, negative = inhibition [4] 9.02% [at 3.26 µM] | viability change, negative = cytotoxic [6] 2.19% [at 3.27 µM] | activation [7] 5.05% [at 3.27 µM] | activity change, negative = cytotoxicity [8] -8.49% [at 2.72 µM]

CC(C)[C@@H](C(=O)O[C@@H](C#N)c1cccc(Oc2ccccc2)c1)c1ccc(Cl)cc1
inactive: Potency [1] | Potency [2] | Potency [3] | Potency [6] | Potency [8]
19.6 µM (active) and inactive: Potency [5]

CC1(C)[C@H](C(=O)O[C@H](C#N)c2cccc(Oc3ccccc3)c2)[C@@H]1C=C(Br)Br
inactive: Potency [1] | Potency [2] | Potency [3] | Potency [6] | Potency [9] | Potency [10] | Potency [8]

CCCC[P+](CC)(CCCC)CCCC (tested in a mixture with another compound)
inactive: Potency [1] | Potency [2] | Potency [3] | Potency [6] | Potency [7] | Potency [8]

CN(C)N
inactive: Potency [1] | Potency [2] | Potency [3] | Potency [6] | Potency [7] | Potency [8]
